Several values for one entry are separate records, joined by “and”; a condition that tells them apart may be missing. Equal entries are not always repeated. Records with an inconclusive call do not appear. Entries that show only a call come without a potency. Unmarked numbers belong to inactive results. Activity calls are given as the source filed them. Calls come from the whole dose curve; as a rule, active = well fitted cell-killing curve with a large enough effect in the repeat runs; inconclusive = weak or mixed curves, or effect the other way; inactive = flat fitted curve, though single readings scatter.
Columns and labels:
[1] = cAMP Responsive Elements (CRE) small molecule antagonists, cell-based qHTS assay: qHTS cell viability counter screen (AID 2060913); note: nearly all actives have a fitted effect of over 40% in size
Summary of the method: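 CRE-bla HEK293T cells were seeded in assay medium with 10% dialyzed FBS, incubated 18 hrs at 37 C, then exposed to compounds plus 0.25 uM final NKH477 for 3 hrs. Viability was read by CellTiter-Glo luminescence after 30 min, in the same wells.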

[2] = cAMP Responsive Elements (CRE) small molecule agonists, cell-based qHTS assay: qHTS cell viability counter screen (AID 2060914);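 note: viability read after 3 h of compound exposure; nearly all actives have a fitted effect of over 50% in size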
Summary of the method: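 Cells are seeded and incubated 18 h, treated with compounds in DMSO for 3 h, read for the bla reporter, then given CellTiter-Glo; luminescence is measured after 30 min at room temperature.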
Potency is the fitted concentration of half-maximal effect.

Structure (SMILES)	Potency [1]	Potency [2]	viability change, negative = cytotoxic [1]	activity change, negative = cytotoxicity [2]
O=C(COCCOCCOCC(=O)Nc1c(I)cc(I)c(C(=O)O)c1I)Nc1c(I)cc(I)c(C(=O)O)c1I	inactive	inactive	–	–
O=c1[nH]c(=O)n([C@H]2C[C@H](O)[C@@H](CO)O2)cc1C(F)(F)F	inactive	inactive	–	–
O=C1C(N(CO)C(=O)NCO)N(CO)C(=O)N1CO (configuration not stated)	inactive	inactive	–	–
Cc1[nH]c(=O)c(C#N)cc1-c1ccncc1	inactive	inactive	–	–
O=c1oc2cc(O)ccc2c2oc3cc(O)ccc3c12	inactive	inactive	–	–
CCCCCOC(C)=O	inactive	inactive	–	–
NC(=O)c1cccnc1	inactive	inactive	–	–
O=C(O)C[C@H](O)C[C@H](O)/C=C/c1c(C2CC2)nc2ccccc2c1-c1ccc(F)cc1	–	–	5.03% [at 18.9 µM]	17.9% [at 18.9 µM]
CC1=CC[C@H]2C[C@@H]1C2(C)C	inactive	inactive	–	–
OCCc1ccccc1	inactive	inactive	–	–
CC1(C)C(=O)N(Cl)C(=O)N1Br	inactive	inactive	–	–
ClC(c1ccccc1)(c1ccccc1)c1ccccc1	inactive	inactive	–	–
Nc1ccc(Cl)c([N+](=O)[O-])c1	inactive	inactive	–	–
NC(N)=N/N=C/c1c(Cl)cccc1Cl	inactive	inactive	–	–
c1ccccc1	inactive	inactive	–	–
Cc1cc(C2CCCCC2)n(O)c(=O)c1	inactive	inactive	–	–
CCCCCCC(=O)OCC	inactive	inactive	–	–
CC(C)(c1cc(Br)c(O)c(Br)c1)c1cc(Br)c(O)c(Br)c1	inactive	inactive	–	–
Cc1cccc(N(C)C(=S)Oc2ccc3c(c2)CCC3)c1	inactive	inactive	–	–
C=CC(=O)OCCCCCC	inactive	inactive	–	–
Cc1cccc(C)n1	inactive	inactive	–	–
Cc1sccc1Br	inactive	inactive	–	–
O=C(O)CCNC(=O)c1ccccc1	inactive	inactive	–	–
c1ccc2cnccc2c1	inactive	inactive	–	–
CCC[C@H](N[C@@H](C)C(=O)N1[C@H](C(=O)O)C[C@@H]2CCCC[C@@H]21)C(=O)OCC	inactive	inactive	–	–
CCCCNC1CC(C)(C)NC(C)(C)C1	inactive	inactive	–	–

Structure (SMILES)	Potency [1]	Potency [2]	viability change, negative = cytotoxic [1]	activity change, negative = cytotoxicity [2]
O=[N+]([O-])c1cc[n+]([O-])cc1	inactive	inactive	–	–
CCN1CN(CC)CN(CC)C1	inactive	inactive	–	–
O=C(C(=O)c1ccccc1)c1ccccc1	inactive	inactive	–	–
CCCCCOC(=O)CCCC	inactive	inactive	–	–
CCCN(CCC)C(=O)C(CCC(=O)O)NC(=O)c1ccccc1 (configuration not stated)	inactive	inactive	–	–
Cc1cc(=O)[nH]c(=O)[nH]1	inactive	inactive	–	–
O=C1CCCCO1	inactive	inactive	–	–
CC(C)(CC(=O)O)C(=O)O	inactive	inactive	–	–
Cc1cc2nc3c(=O)[nH]c(=O)nc-3n(C[C@H](O)[C@H](O)[C@H](O)CO)c2cc1C	inactive	inactive	–	–
CN(C)CC[C@@H](c1ccc(Cl)cc1)c1ccccn1	inactive	inactive	–	–
CCCC(=O)C(CC)Sc1ccoc1C (configuration not stated)	inactive	inactive	–	–
CCCOC(=O)c1c(Cl)c(Cl)c(Cl)c(Cl)c1C(=O)OCCC	inactive	inactive	–	–
CCNC(=O)NCCCOc1cccc(CN2CCCCC2)c1	inactive	inactive	–	–
CN1CCC(Nc2ncc3ncnc(Nc4ccc(F)c(Cl)c4)c3n2)CC1	inactive	inactive	–	–
CCCC(C)C(=O)O (configuration not stated)	inactive	inactive	–	–
Cc1ccc(S(=O)(=O)NC(=O)NC2CCCCCCC2)cc1	inactive	inactive	–	–
C=CCOc1ccccc1OCC(O)CNC(C)C (configuration not stated)	inactive	inactive	–	–
O=Cc1ccc(CO)o1	inactive	inactive	–	–
Oc1c(Br)cc(Br)c2cccnc12	inactive	inactive	–	–
CC[C@@]1(c2ccccc2)NC(=O)N(C)C1=O	inactive	inactive	–	–
C1=CCC(c2ccccc2)CC1 (configuration not stated)	inactive	inactive	–	–
CC(C)OCCO	inactive	inactive	–	–
Cc1ccc(S(=O)(=O)NC(=O)NC2CCCC2)cc1	inactive	inactive	–	–
CCc1cccc(CC)c1N	inactive	inactive	–	–
CN(C)CCN(Cc1ccsc1)c1ccccn1	inactive	inactive	–	–
NCCOCCO	inactive	inactive	–	–

Structure (SMILES)	Potency [1]	Potency [2]	viability change, negative = cytotoxic [1]	activity change, negative = cytotoxicity [2]
Nc1ccc(F)cc1F	inactive	inactive	–	–
O=C=Nc1ccc(Cc2ccc(N=C=O)cc2)cc1	inactive	inactive	–	–
CC(C)CCCCCCCOC(=O)c1ccc(C(=O)OCCCCCCCC(C)C)c(C(=O)OCCCCCCCC(C)C)c1	inactive	inactive	–	–
NCCNCCNCCN	inactive	inactive	–	–
COc1ccc(/C(C)=C/C(=O)O)c(OC)c1	inactive	inactive	–	–
CCOC(=O)C(=O)CCCCCCl	inactive	inactive	–	–
Cc1cc(OCCOCC[N+](C)(C)Cc2ccccc2)ccc1C(C)(C)CC(C)(C)C	54.2 µM (active) and 29.8 µM (active)	60.8 µM (active) and 26.6 µM (active)	–	–
CC(C)(C)c1cccc(O)c1	inactive	inactive	–	–
O=C(O)c1ccccc1C(=O)O	inactive	inactive	–	–
CCCCCCCCOCCC#N	inactive	inactive	–	–
COc1cc(C(=S)N2CCOCC2)ccc1O	inactive	inactive	–	–
COc1cc(CCC(C)=O)ccc1O	inactive	inactive	–	–
CCCCN1C(=O)c2ccccc2C1=O	inactive	inactive	–	–
C[C@]12CCC(=O)C=C1C=C[C@@H]1[C@@H]2CC[C@@]2(C)[C@H]1CC[C@@]21CCC(=O)O1	inactive	inactive	–	–
O=C(CO)[C@@H](O)[C@H](O)[C@@H](O)CO	inactive	inactive	–	–
CCCCNc1c(C(=O)OCC)c(C)nc2c1cnn2CC	inactive	inactive	–	–
CCCCCCCCCC(=O)OCC	inactive	inactive	–	–
Cc1oc(C)c(C(=O)Nc2ccccc2)c1C	inactive	inactive	–	–
Cc1[nH]cnc1CN1CCc2c(c3ccccc3n2C)C1=O	inactive	inactive	–	–
O=C1NC(=O)C2CC=CCC12 (configuration not stated)	inactive	inactive	–	–
CC(O)C#CC(C)O (configuration not stated)	inactive	inactive	–	–
CC1(C)S[C@@H]2[C@H](N=CN3CCCCCC3)C(=O)N2[C@H]1C(=O)O	inactive	inactive	–	–
C=C(C)C(=O)OCCC[Si](Cl)(Cl)Cl	inactive	inactive	–	–
Nc1nc(Cl)nc2c1ncn2[C@H]1C[C@H](O)[C@@H](CO)O1	inactive	inactive	–	–

From PubChem BioAssay (Tox21)
